For 31 compounds, outcome results are on record in PubChem BioAssay AID602127 (Broad Institute, 2011).

Measured potencies and affinities stand elsewhere. Active and inactive are the calls of the source.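 The calls were made as follows: active = every repeat test judged active, meaning a falling signal with potency within twice the top valid dose; inconclusive = repeat tests disagree on the call; inactive = every repeat test inactive, including signal moving upward.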

This experiment addresses Cyclin-dependent kinase 2 (Homo sapiens) (UniProt P24941). The experiment is described as follows: CDK2 kinase inhibitors, off-target check, dose response, selectivity assay for Dyrk1A inhibitor project, biochemical, cherry-picked samples (AID 602127). As to conditions: CDK2/cyclin A kinase, ADP-Glo luminescence, 60 min; series mostly up to 10 µM.
In the case of `CN(C)c1ccc(-c2nccc(NCc3cccs3)n2)cc1`, the compound was classed as inactive. For the compound `Cc1ccsc1CN(C)c1ncnc2ccc(-c3ccc(CO)o3)cc12`, the compound was called inactive.

In the case of `O=C(Nc1nc(-c2ccncc2)cs1)c1ccco1`, the compound was classed as inactive. Regarding `COc1cccc(Nc2ncnc3ccccc23)c1`, the call was inactive. Regarding `O=C(COc1ccccc1)Nc1cccc(-c2cn3cccnc3n2)c1`, the result was inactive. Under `O=C(Nc1nc2c(s1)CCCC2)c1ccc(N2C(=O)CCC2=O)cc1` stands “inactive”. `c1csc(CNc2ncnc3ccc(-c4ccoc4)cc23)c1`: the compound was classed as inactive. With `O=C(O)COc1ccc(/C=C/c2nc3ccc([N+](=O)[O-])cc3s2)cc1` the entry was “inactive”.

With `CCOC(=O)c1ccc(-c2ccc3ncnc(N(C)Cc4sccc4C)c3c2)o1`, the result was inactive.

Consider `Clc1ccc(CNc2ccnc(-c3ccc4[nH]ncc4c3)n2)cc1Cl`, for which the outcome was inactive.

Turning to `Cc1noc(NS(=O)(=O)c2ccc(NC(=O)c3oc4ccc(Cl)cc4c3C)cc2)c1C`, the outcome was inactive.

Turning to `CCCC(=O)Nc1nc(-c2ccc3c(c2)OCCO3)cs1`, the call was inactive. Take `c1cncc(CNc2ccnc(-c3ccc4cn[nH]c4c3)n2)c1`: the result was inactive. Under `COc1ccc2c(Cl)c(C(=O)NCc3ccco3)sc2c1` stands “inactive”; under `COc1cccc(Nc2nc(NCCO)c3ccccc3n2)c1`, “inactive”.

Turning to `Clc1ccc(Nc2nccc(-c3ccc4c(c3)OCO4)n2)cc1`, the outcome was inactive. With `c1cncc(CNc2ccnc(-c3ccc4[nH]ncc4c3)n2)c1`, the compound was classed as inactive. With `c1cncc(CNc2cc(-c3ccc4c(c3)OCO4)ncn2)c1` the entry was “inactive”.

In the case of `Clc1ccccc1-c1ccc2ncnc(NCc3ccc4c(c3)OCO4)c2c1`, the result was inactive. As for `Clc1ccc(CNc2nccc(-c3ccc4cn[nH]c4c3)n2)cc1Cl`, the compound was classed as inactive.

Take `O=C(NCc1ccco1)c1sc2ccccc2c1Cl`: the outcome was inactive. Under `CC(Nc1nc(-c2cccnc2)nc2ccccc12)c1ccc(F)cc1` (stereo unspecified) stands “inactive”; under `c1cncc(-c2nc(NCc3ccco3)c3ccccc3n2)c1`, “inactive”. With `CN(Cc1nccs1)c1ncnc2ccc(-c3ccc4c(c3)OCO4)cc12`, the compound was classed as inactive.

For `CCOC(=O)c1ccc2ncc(C(=O)OCC)c(Nc3ccc(N4CCOCC4)cc3)c2c1`, the compound was called inactive. Under `CCN1CCN(Cc2ccc(NC(=O)c3ccc(C)c(/C=C/c4cnc(Nc5cc(N6CCNCC6)nc(C)n5)cn4)c3)cc2C(F)(F)F)CC1` stands “inactive”; under `O=[N+]([O-])c1cc(Nc2nccc(-c3ccc4c(c3)OCO4)n2)cc(C(F)(F)F)c1`, “inactive”. With `COc1ccc(-c2[nH]ncc2-c2ccc3c(c2)OCCO3)c(O)c1` the entry was “inactive”; with `Cc1occc1CNc1ncnc2ccc(-c3ccc4c(c3)OCO4)cc12`, “inactive”.

On to `Cc1nc(NC(=O)c2ccccc2)sc1-c1csc(N)n1`, for which the compound was called inactive. In the case of `Cc1cc(NCCCn2ccnc2)n2ncc(-c3ccc(Cl)cc3)c2n1`, the outcome was inactive.
